This is an account of results in PubChem BioAssay (NCATS).

Experiment [1] deals with Glutathione peroxidase 1 (Homo sapiens) (UniProt P07203). Put plainly: Primary qHTS Assay for Inhibitors of Recombinant Selenoprotein Glutathione Peroxidase 1 (GPX1) (AID 1845191). Also: nearly all actives have a fitted effect of over 65% in size. Also: potency is read from the fitted curve at half-maximal effect. As to activity, negative = inhibition: % is scaled to controls: 0 for no effect and ±100 for the full control effect. An outline of the steps:
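Recombinant GPX1 (10 nM final) was preincubated with compound for 30 min at room temperature, then reacted with 1 mM GSH, 0.5 mM CHP, 0.5 mM NADPH and 100 nM glutathione reductase; NADPH fluorescence (340/450 nm) was read at 0 and 15 min.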
(qHTS replaces the single test concentration by a dilution series.)

Experiment [2] deals with Phospholipid hydroperoxide glutathione peroxidase GPX4 (Homo sapiens) (UniProt P36969). The experiment is described as follows: Primary qHTS Assay for Inhibitors of Recombinant Selenoprotein Glutathione Peroxidase 4 (GPX4) (AID 1845192). Also: nearly all actives have a fitted effect of over 65% in size. Also: potency is read from the fitted curve at half-maximal effect. As to activity change, negative = inhibition: series mostly up to about 50 µM; % is scaled to controls: 0 for no effect and ±100 for the full control effect. The method in brief:
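GR-coupled readout: 100 nM GR, 1 mM GSH, 0.5 mM NADPH; NADPH fluorescence (ex 340/em 450 nm) read at t=0 and after 15 min RT. GPX4 200 nM, preincubated 30 min with compound; substrate 0.5 mM CHP.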

The target in experiment [3] is Luciferin 4-monooxygenase (Photinus pyralis) (UniProt P08659). Put plainly: Primary firefly luciferase (FLuc) qHTS assay for identification of artifact compounds. (AID 1845220). Also: nearly all actives have a fitted effect of over 60% in size. Also: potency is read from the fitted curve at half-maximal effect.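 As to activity change, negative = inhibition: series mostly up to about 54 µM; plate controls were DMSO vehicle for no effect and no enzyme for full effect.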 An outline of the steps: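 qHTS, 15 min compound preincubation with substrate (10 uM luciferin, 10 uM ATP) at RT, then 10 nM FLuc; 5 min; luminescence; % inhibition vs no-enzyme/DMSO controls, 4-parameter Hill fit.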

A short description of experiment [4]: Primary fluorescence-based thiol-reactive (MSTI) qHTS assay for identification of artifact compounds. (AID 1845221). Also: nearly all actives have a fitted effect of over 65% in size. Also: potency is read from the fitted curve at half-maximal effect.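 As to activity change, negative = thiol reactive: series mostly up to about 54 µM; thiol-reactive compounds lower the probe fluorescence signal.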 The method in brief: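 qHTS titration of compound; 4 uM MSTI, PBS pH 7.4, 2% DMSO; 1 h RT, dark; fluorescence 525/598 nm; normalized to Acetyl-MSTI and MSTI; 4-parameter Hill fit.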
The test system of experiment [5] is Nanoluciferase (engineered Oplophorus gracilirostris luciferase). Put plainly: Primary Nanoluciferase (NLuc) qHTS assay for identification of artifact compounds. (AID 1845222).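 Also: series mostly up to about 54 µM; 0% = DMSO and -100% = no enzyme.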 An outline of the steps: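 Luminescence read-out of secreted NLuc in S16 cell conditioned medium (1:55); compounds tested with 15 min RT preincubation, then Nano-Glo substrate 1:100, 5 min. % inhibition vs no-enzyme and DMSO controls, 4-parameter Hill fit.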

Experiment [6] can be described thus: Primary redox qHTS assay for identification of artifact compounds. (AID 1845223).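 Also: 0% = DMSO and 100% = reference compound.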 The method in brief:
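Amplex Red (25 uM) and HRP (250 mU/mL) in HBSS, with compounds for 15 min, then 250 uM DTT for 30 min, room temperature, dark. Fluorescence 525/598 nm read; normalized to DMSO and 10 uM DA3003; Hill fit.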

The structures appear in SMILES notation. “And” between values parts separate entries of the source, which are not always exact repeats. Equal entries are not always repeated. A number with no mark means an inactive call. Records with an inconclusive call do not appear. The source made the active and inactive calls. Calls follow the shape of the dose curve; as a rule, active = well fitted curve in the direction sought with a large enough effect; inconclusive = small, poorly fitted or top-dose-only effect, or another doubt; inactive = no such curve, though single readings can be large; an effect the other way counts as inactive or inconclusive.

Phospholipid hydroperoxide glutathione peroxidase GPX4 (Homo sapiens), sequence (P36969 whole entry, looked up): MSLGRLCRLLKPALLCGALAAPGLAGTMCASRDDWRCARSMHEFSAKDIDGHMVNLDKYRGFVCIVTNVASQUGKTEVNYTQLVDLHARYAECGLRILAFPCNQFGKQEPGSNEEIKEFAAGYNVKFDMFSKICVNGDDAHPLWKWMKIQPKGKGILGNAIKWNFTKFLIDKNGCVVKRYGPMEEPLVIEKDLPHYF
Glutathione peroxidase 1 (Homo sapiens), sequence (P07203 whole entry, looked up): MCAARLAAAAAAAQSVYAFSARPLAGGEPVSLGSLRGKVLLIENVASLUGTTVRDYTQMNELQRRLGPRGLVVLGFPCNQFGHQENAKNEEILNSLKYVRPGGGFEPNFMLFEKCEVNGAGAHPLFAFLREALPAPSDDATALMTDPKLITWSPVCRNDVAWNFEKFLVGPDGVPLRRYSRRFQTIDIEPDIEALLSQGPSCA

On to `COc1ccc([C@H]2Cc3cccc(O)c3C(=O)O2)cc1OC`, for which the Potency entry in experiment [1], in experiment [2], in experiment [3], in experiment [4], in experiment [5] and in experiment [6] was “inactive” in each case.

With `COC1CC(=O)C23C(=O)NC(CC(C)C)C2C(C)C(C)=CC3/C=C(\C)CCCC1O` (stereo unspecified), the Potency result in experiment [1], in experiment [2], in experiment [3], in experiment [4], in experiment [5] and in experiment [6] was “inactive” in each case.

Take `O=C(NCc1ccccc1)c1ccc2c(=O)n(-c3cccc(C(F)(F)F)c3)c(=S)[nH]c2c1`: the Potency entry in experiment [1], in experiment [2], in experiment [3], in experiment [4], in experiment [5] and in experiment [6] was “inactive” each time.

Regarding `Cc1cc(-c2nc(-c3ccc(OC(F)(F)F)cc3)no2)nn1Cc1ccnc(N2CCN(C3CC3)CC2)c1`, the Potency result in experiment [1], in experiment [2], in experiment [3], in experiment [4], in experiment [5] and in experiment [6] was “inactive” in each case.

Regarding `Cc1nc(Nc2ccc(F)cc2)nc(N2CCc3ccccc3C2C)c1C` (stereo unspecified), the Potency entry in experiment [1], in experiment [2], in experiment [3], in experiment [4], in experiment [5] and in experiment [6] was “inactive” in each case.

`COc1c2c(c(C)c3c1C(=O)OC3)O[C@@]1(C)C[C@@H](OC(C)=O)[C@]34O[C@](OC)(CC[C@]3(C)[C@H]1C2)OC4(C)C`: the Potency result in experiment [1], in experiment [2], in experiment [3], in experiment [4], in experiment [5] and in experiment [6] was “inactive” throughout.

In the case of `OC(CC1c2ccccc2-c2cncn21)C1CCCCC1` (stereo unspecified), the Potency result in experiment [1], in experiment [2], in experiment [3], in experiment [4], in experiment [5] and in experiment [6] was “inactive” each time.

Turning to `CC(=O)NC[C@H]1CN(c2ccc(N3CCSCC3)c(F)c2)C(=O)O1`, the Potency entry in experiment [1], in experiment [2], in experiment [3], in experiment [4], in experiment [5] and in experiment [6] was “inactive” throughout.

As to `CC(=O)O[C@@H]1[C@H](O[C@@H]2O[C@@H](CO)[C@H](O)[C@H]2O)[C@@H](O[C@@H]2O[C@@H](C)[C@H](O[C@@H]3OC[C@@H](O)[C@H](O)[C@H]3O)[C@@H](O)[C@H]2O)[C@H](OC(=O)[C@]23CCC(C)(C)C[C@H]2C2=CCC4[C@@]5(C)CC[C@H](O[C@@H]6O[C@H](C(=O)O)[C@@H](O)[C@H](O)[C@H]6O[C@@H]6O[C@H](CO)[C@H](O)[C@H](O)[C@H]6O)[C@@](C)(C=O)C5CC[C@@]4(C)[C@]2(C)C[C@H]3O)O[C@@H]1C` (stereo partly specified), the outcome was “inactive [at 9.52 µM]” in experiment [1] and “inactive [at 11.6 µM]” in experiment [3]. Besides, the activity change, negative = inhibition in experiment [2] was -0.242% [at 9.73 µM]. In experiment [4], the activity change, negative = thiol reactive is 435% [at 11.5 µM]. Moreover, the activity, negative = inhibition in experiment [5] is 0% [at 11.6 µM]. The redox activity (% of DA3003) in experiment [6] is 9.67% [at 11.5 µM].

With `Cn1ncc(Cl)c1-c1cc(C(=O)N[C@H](CN)Cc2cccc(F)c2)sc1Cl`, the Potency entry in experiment [1], in experiment [2], in experiment [3], in experiment [4], in experiment [5] and in experiment [6] was “inactive” throughout.

Take `COc1cc(/C=C2\CC[C@H]3COC[C@@H](c4cc(F)c(F)c(F)c4)N3C2=O)ccc1-n1cnc(C)c1`: the Potency entry in experiment [1], in experiment [2], in experiment [3], in experiment [4], in experiment [5] and in experiment [6] was “inactive” in each case.

For the molecule `Cc1cnn(-c2ccccc2)c1NC(=O)COCc1ccccc1`, the Potency result in experiment [1], in experiment [2], in experiment [3], in experiment [4], in experiment [5] and in experiment [6] was “inactive” each time.

Take `COc1ccc(S(=O)(=O)n2cnc3cc(C)c(C)cc32)cc1`: the Potency entry in experiment [1], in experiment [2], in experiment [3], in experiment [4], in experiment [5] and in experiment [6] was “inactive” in each case.

Take `O=C(NCCCCN1CCN(c2cccc(Cl)c2Cl)CC1)c1cc2ccccc2s1`: the Potency entry in experiment [1], in experiment [2], in experiment [3], in experiment [4], in experiment [5] and in experiment [6] was “inactive” throughout.

In the case of `CCn1nc(C2CCN(C(=O)CCO)CC2)nc1-c1cnc(N)c(-c2nnc(C(C)(C)C)o2)n1`, the Potency in experiment [1] is 20.2 µM (active) and 20.5 µM (active); in experiment [2], 14.3 µM (active). Further, the Potency entry in experiment [3], in experiment [4], in experiment [5] and in experiment [6] was “inactive” in each case.

Turning to `C=C(C)C1=C[C@@]2(C)C(=CC1=O)CC[C@@H](O)[C@@H]2C`, the Potency entry in experiment [1], in experiment [2], in experiment [3], in experiment [4], in experiment [5] and in experiment [6] was “inactive” each time.

Consider `CC(=O)O[C@H]1CC2C(COC(=O)CC(C)C)=CO[C@@H](OC(=O)CC(C)C)C2[C@]12CO2` (stereo partly specified), for which the Potency result in experiment [1], in experiment [2], in experiment [3], in experiment [4], in experiment [5] and in experiment [6] was “inactive” throughout.

For `CC(=O)O[C@@H]1CC[C@@]2(C)C(CC[C@]3(C)C2[C@H](O)C=C2[C@H]4[C@@H](C)[C@H](C)CC[C@]4(C)CC[C@]23C)[C@@]1(C)C(=O)O` (stereo partly specified), the Potency result in experiment [1], in experiment [2], in experiment [3], in experiment [4], in experiment [5] and in experiment [6] was “inactive” in each case.

As to `COc1cc(O)cc(/C=C/c2cccc(O)c2)c1`, the Potency entry in experiment [1], in experiment [2], in experiment [5] and in experiment [6] was “inactive” each time. In addition, the Potency is 10.7 µM (active) in experiment [3] and 18.9 µM (active) in experiment [4].

`O=C(NCCN1CCOCC1)c1cc2c(Oc3ccc(NC(=O)C4(C(=O)Nc5ccc(F)cc5)CC4)cc3)ccnc2[nH]1`: the Potency result in experiment [1], in experiment [2], in experiment [3], in experiment [4], in experiment [5] and in experiment [6] was “inactive” in each case.

As to `CC#C[C@@H](CC(=O)O)c1ccc(OCc2ccc(CN3CCC4(C=Cc5ccccc54)CC3)s2)cc1`, the Potency result in experiment [1], in experiment [2], in experiment [3], in experiment [4], in experiment [5] and in experiment [6] was “inactive” in each case.

On to `C/C=C(\C)C(=O)OC1C(C)C2(O)C(C=C(CO)CC3(O)C(=O)C(C)=CC32)C2C(C)(C)C12OC(=O)C(C)C` (stereo unspecified), for which the Potency result in experiment [1], in experiment [2], in experiment [3], in experiment [4], in experiment [5] and in experiment [6] was “inactive” throughout.

For the molecule `C=C1C(=O)O[C@@H]2[C@H]3C(C)=CC(=O)C3=C(C)CC[C@@H]12`, the Potency entry in experiment [1], in experiment [2], in experiment [3], in experiment [4], in experiment [5] and in experiment [6] was “inactive” each time.

As for `COc1ccc2nc(-c3cc(OC)c(OC)c(OC)c3)cc(C(=O)NCC(=O)Nc3ccc(C(C)=O)cc3)c2c1`, the Potency entry in experiment [1], in experiment [2], in experiment [3], in experiment [4], in experiment [5] and in experiment [6] was “inactive” throughout.

`CC[N+]1(C/C2=C/CCCCCC2)CCC(NC(=O)C2c3cc(Cl)ccc3Oc3ccc(Cl)cc32)CC1` (stereo unspecified): the Potency entry in experiment [1], in experiment [2], in experiment [3], in experiment [4], in experiment [5] and in experiment [6] was “inactive” in each case.

Turning to `O=C(CNC(=O)c1cccc(C(F)(F)F)c1)N[C@@H]1CCN(Cc2ccc(Cl)cc2)C1`, the Potency entry in experiment [1], in experiment [2], in experiment [3], in experiment [4], in experiment [5] and in experiment [6] was “inactive” in each case.
